# Source: ChEMBL document CHEMBL3988442, “University of Dundee, Small-Polar-MMV Screening Library” (2021)
# For some of these results: Entries with a potency or affinity are not part of this list.
# Assays:
# Set-up in all cases: scale not given: direction of the effect not stated beside the values
# [1] = biological target: Protein translocase subunit SecA (Escherichia coli (strain K12)) (UniProt P10408); assay: Assay to Identify E. coli SecA ATPase Inhibitors; format: functional; details: 30 µM
# [2] = biological target: T1, Ubiquitin-activating enzyme e1, putative (Leishmania donovani (strain BPK282A1)) (UniProt E9BSI1); assay: Leishmania donovani Ubiquitin Activating Enzyme (LdE1); format: functional; details: 30 µM
# T1 sequence (whole entry): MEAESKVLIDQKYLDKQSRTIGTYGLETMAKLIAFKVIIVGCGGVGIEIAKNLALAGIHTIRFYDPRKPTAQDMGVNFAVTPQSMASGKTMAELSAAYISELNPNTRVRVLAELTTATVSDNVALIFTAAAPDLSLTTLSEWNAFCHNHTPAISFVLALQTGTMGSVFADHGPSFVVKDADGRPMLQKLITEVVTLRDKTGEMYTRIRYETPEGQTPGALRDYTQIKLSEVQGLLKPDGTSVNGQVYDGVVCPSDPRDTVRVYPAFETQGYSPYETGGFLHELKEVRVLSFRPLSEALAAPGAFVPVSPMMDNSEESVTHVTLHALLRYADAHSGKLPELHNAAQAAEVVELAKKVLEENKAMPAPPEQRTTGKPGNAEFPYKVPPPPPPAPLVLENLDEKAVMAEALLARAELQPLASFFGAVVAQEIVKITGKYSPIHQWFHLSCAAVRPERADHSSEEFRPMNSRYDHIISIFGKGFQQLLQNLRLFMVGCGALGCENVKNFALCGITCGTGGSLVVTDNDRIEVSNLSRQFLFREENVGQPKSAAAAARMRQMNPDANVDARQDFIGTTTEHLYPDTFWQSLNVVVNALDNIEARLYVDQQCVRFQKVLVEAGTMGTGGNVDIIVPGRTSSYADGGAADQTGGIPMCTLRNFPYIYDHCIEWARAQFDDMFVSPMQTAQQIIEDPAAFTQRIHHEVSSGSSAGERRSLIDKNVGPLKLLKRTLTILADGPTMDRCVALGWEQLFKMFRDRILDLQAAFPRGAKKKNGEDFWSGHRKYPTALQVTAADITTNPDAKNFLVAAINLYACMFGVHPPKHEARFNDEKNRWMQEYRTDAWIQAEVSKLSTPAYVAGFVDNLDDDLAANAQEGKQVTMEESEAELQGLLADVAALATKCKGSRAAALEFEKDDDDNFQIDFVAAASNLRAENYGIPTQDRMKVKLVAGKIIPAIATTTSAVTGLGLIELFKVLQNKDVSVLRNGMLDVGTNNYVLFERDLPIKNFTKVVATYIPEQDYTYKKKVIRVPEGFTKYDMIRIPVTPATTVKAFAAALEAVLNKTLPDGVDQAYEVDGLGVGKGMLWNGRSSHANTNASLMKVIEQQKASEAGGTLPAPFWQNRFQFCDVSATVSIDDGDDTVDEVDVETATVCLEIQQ
# [3] = biological target: AMP-activated protein kinase, AMPK (Homo sapiens) (UniProt P54646+O43741+P54619+Q9UGJ0+Q9Y478+Q13131+Q9UGI9); assay: AMP-dependent Kinase enzyme assay. An in vitro enzyme assay that detects ADP turnover that is directly proportional to AMPK activity. This uses naive AMPK that is activated during the assay with MK-8722; format: functional; details: 30 µM
# [4] = biological target: Sialic acid-binding Ig-like lectin 9 (Homo sapiens) (UniProt Q9Y336); assay: Hs-Siglec9 ALPHAscreen SOP 20170721; details: 10 µM
# Trypanosoma cruzi = assay: Trypanosoma cruzi phosphomannomutase and mannose-1-phosphate guanylyltransferase assay; format: functional; details: 10 µM
# [5] = biological target: T2, Arginase-2, mitochondrial (Homo sapiens) (UniProt P78540); assay: in vitro enzyme assay to detect the production of urea directly proportional to the activity of Arginase II; format: functional; details: 33.3 µM; also: in the data most compounds retested in dose-response had high values
# T2 sequence (whole entry): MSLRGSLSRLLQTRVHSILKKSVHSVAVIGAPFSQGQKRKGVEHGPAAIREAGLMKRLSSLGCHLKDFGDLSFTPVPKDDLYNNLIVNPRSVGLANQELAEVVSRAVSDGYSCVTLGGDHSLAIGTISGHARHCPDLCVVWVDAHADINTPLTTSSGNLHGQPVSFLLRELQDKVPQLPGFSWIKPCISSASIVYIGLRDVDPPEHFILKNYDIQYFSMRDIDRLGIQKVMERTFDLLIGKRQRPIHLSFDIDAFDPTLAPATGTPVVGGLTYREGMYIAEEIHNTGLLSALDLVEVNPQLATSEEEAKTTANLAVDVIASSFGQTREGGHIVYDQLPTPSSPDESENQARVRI
# [6] = biological target: T3, Proteasome subunit beta (Trypanosoma cruzi) (UniProt O96673); assay: Trypanosoma cruzi proteasome chymotrypsin-like activity (TcProtChymo) assay.; also: in the data most compounds retested in dose-response had high values; format: functional; details: 9.37 µM
# T3 sequence (whole entry): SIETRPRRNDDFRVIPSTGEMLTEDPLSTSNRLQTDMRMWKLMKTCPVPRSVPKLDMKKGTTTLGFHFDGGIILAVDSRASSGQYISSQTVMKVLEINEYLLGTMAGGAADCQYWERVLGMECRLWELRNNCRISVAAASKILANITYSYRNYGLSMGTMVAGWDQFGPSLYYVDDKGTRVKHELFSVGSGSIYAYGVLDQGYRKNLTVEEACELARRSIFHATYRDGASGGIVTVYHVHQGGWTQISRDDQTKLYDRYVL
# Homo sapiens = species: Homo sapiens; assay: To identify inhibition of the IFN signalling (Jak-Stat) pathway via expression of an eGFP reporter gene under the control of an IFN-stimulated response element (ISRE) containing MxA promoter.; format: functional; details: 30 µM
# [7] = biological target: T4, Tyrosyl-tRNA synthetase, putative (Trypanosoma cruzi (strain CL Brener)) (UniProt Q4DSP6); assay: Trypanosoma cruzi tyrosyl tRNA synthetase (TcYRS) _High Tyrosine SOP; format: functional; details: 30 µM; also: in the data most compounds retested in dose-response had high values
# T4 sequence (whole entry): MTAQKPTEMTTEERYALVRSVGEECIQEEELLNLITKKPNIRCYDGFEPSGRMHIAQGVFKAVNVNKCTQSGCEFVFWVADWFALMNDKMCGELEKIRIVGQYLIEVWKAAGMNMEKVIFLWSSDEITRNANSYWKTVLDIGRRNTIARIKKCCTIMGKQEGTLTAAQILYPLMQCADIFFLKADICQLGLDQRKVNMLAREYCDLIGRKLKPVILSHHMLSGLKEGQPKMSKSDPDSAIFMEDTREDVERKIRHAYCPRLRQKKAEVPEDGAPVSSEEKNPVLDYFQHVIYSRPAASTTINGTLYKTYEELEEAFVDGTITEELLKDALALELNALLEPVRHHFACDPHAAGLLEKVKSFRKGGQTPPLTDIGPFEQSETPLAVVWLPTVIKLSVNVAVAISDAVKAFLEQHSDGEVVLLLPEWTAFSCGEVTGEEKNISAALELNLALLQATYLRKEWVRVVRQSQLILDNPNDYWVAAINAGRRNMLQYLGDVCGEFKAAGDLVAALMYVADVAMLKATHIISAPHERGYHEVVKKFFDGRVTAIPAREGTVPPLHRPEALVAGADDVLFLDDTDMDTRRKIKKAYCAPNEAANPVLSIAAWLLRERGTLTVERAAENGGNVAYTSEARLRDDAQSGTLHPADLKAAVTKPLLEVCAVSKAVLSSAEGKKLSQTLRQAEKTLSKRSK
# [8] = biological target: T4, Tyrosyl-tRNA synthetase, putative (Trypanosoma cruzi (strain CL Brener)); assay: Trypanosoma cruzi tyrosyl tRNA synthetase (TcYRS) SOP; format: functional; details: 30 µM
# [9] = biological target: Chromo domain-containing protein 1 (Saccharomyces cerevisiae (strain ATCC 204508 / S288c) (Baker's yeast)) (UniProt P32657); assay: ScCHD-1 Enzyme Inhibition Assay; format: functional; details: 30 µM; also: in the data most compounds retested in dose-response had high values
# Sequence of Chromo domain-containing protein 1 (Saccharomyces cerevisiae (strain ATCC 204508 / S288c) (Baker's yeast)) (P32657 whole entry, the tested form may be a part): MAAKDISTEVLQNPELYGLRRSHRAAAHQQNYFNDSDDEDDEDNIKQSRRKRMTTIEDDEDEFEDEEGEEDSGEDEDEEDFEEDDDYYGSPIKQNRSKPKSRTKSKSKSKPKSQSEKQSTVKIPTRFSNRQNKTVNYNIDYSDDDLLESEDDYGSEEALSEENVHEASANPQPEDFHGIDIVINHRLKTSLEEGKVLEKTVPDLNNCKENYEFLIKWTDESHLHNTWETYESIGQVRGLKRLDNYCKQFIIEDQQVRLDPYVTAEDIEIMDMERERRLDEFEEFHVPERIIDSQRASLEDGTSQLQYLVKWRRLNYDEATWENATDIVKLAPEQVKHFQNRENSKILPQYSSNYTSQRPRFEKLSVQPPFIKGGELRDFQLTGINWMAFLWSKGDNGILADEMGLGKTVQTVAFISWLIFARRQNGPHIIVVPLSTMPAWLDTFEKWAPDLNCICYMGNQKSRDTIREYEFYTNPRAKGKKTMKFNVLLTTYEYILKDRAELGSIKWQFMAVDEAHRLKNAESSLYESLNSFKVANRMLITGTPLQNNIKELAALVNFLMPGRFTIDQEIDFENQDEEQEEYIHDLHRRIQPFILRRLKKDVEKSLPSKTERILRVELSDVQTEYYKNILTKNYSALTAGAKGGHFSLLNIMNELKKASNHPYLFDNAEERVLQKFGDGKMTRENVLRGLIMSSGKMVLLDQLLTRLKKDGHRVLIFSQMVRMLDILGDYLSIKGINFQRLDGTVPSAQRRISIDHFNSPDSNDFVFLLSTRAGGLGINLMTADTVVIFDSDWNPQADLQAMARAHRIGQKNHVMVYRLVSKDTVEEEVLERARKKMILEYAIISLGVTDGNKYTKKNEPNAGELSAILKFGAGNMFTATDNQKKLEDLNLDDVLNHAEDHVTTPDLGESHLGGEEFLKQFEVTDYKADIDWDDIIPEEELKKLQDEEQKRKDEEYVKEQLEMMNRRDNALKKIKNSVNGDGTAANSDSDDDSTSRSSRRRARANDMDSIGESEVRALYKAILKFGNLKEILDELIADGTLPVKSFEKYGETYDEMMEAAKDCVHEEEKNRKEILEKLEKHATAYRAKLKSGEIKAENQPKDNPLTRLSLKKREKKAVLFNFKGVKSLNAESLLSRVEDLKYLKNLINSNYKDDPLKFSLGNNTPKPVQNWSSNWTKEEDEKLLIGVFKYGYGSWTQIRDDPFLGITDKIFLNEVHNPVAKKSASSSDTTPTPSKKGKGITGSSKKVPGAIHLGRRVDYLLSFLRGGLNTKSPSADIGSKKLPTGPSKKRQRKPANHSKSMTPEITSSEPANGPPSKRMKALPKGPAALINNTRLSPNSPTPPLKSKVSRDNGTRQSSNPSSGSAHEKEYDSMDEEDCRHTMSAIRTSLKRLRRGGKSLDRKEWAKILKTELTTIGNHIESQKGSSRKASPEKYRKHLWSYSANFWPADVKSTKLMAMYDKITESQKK
# Sequence of Sialic acid-binding Ig-like lectin 9 (Homo sapiens) (Q9Y336 whole entry): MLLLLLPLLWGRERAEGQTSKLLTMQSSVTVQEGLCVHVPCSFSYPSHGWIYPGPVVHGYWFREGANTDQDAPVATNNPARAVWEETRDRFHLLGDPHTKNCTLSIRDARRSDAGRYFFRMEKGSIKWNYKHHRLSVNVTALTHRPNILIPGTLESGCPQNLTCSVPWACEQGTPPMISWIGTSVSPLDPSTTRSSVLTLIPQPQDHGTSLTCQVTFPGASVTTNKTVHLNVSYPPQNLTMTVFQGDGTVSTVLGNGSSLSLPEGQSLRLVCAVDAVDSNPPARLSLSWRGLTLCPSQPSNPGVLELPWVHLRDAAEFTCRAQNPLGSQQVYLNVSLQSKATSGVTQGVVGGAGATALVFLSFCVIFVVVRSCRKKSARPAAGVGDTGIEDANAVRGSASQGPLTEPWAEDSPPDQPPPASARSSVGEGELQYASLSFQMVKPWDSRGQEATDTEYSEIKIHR
# Sequence of Protein translocase subunit SecA (Escherichia coli (strain K12)) (P10408 whole entry): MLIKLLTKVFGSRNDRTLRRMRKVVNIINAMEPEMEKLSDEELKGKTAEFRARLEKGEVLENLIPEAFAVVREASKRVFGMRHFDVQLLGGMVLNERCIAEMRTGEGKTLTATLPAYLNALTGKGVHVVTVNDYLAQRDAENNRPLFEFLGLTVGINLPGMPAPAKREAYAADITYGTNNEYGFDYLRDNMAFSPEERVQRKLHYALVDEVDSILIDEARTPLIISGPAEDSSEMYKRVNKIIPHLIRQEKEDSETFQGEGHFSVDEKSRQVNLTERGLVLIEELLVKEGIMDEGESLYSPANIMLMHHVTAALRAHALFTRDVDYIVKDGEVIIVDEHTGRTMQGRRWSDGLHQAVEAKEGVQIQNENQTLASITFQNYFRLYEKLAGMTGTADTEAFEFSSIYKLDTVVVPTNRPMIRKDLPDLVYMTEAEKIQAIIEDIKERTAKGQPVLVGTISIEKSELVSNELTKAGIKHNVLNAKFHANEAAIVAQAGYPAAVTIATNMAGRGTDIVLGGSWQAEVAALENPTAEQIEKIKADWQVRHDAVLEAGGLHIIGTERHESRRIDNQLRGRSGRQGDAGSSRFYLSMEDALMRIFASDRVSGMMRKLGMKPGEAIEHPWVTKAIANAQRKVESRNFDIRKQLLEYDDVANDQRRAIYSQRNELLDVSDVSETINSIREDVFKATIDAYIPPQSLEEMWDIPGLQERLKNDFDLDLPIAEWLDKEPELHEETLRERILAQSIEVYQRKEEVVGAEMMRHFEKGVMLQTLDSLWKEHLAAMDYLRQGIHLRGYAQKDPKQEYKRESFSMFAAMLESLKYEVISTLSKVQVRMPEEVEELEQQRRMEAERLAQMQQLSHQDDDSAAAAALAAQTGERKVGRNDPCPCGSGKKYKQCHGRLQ
compound,measurement,setting,value
CNC(=O)[C@H]1C[C@@H]2CN(S(=O)(=O)c3ccccc3)C[C@@H]2N1C(C)=O,Percent Effect,[1],-5.14%
same,Percent Effect,[2],7.79%
same,Percent Effect,[3],3.54%
same,Percent Effect,[4],8.79%
same,Percent Effect,Trypanosoma cruzi,8.95%
same,Percent Effect,[5],1.38%
same,Percent Effect,[6],8.32%
same,Percent Effect,Homo sapiens,18.1%
same,Percent Effect,[7],5.38%
same,Percent Effect,[8],11.1%
same,Percent Effect,[9],1.18%
Cc1ccc(C)c(CNC(=O)NC(C)(C(=O)O)c2ccco2)c1 (stereo not drawn),Percent Effect,[1],-5.53%
same,Percent Effect,[2],21.1%
same,Percent Effect,[3],-0.592%
same,Percent Effect,[4],12.2%
same,Percent Effect,Trypanosoma cruzi,8.12%
same,Percent Effect,[5],-5.75%
same,Percent Effect,[6],5.33%
same,Percent Effect,Homo sapiens,5.04%
same,Percent Effect,[7],5.42%
same,Percent Effect,[8],16.1%
same,Percent Effect,[9],-4.02%
CCOc1ccnc(N2CCN(C(=O)C(C)(C)C#N)CC2)n1,Percent Effect,[1],-5.28%
same,Percent Effect,[2],15.8%
same,Percent Effect,[3],-6.59%
same,Percent Effect,[4],-2.59%
same,Percent Effect,Trypanosoma cruzi,-4.39%
same,Percent Effect,[5],1.8%
same,Percent Effect,[6],4.99%
same,Percent Effect,Homo sapiens,6.24%
same,Percent Effect,[7],1.48%
same,Percent Effect,[8],6.17%
same,Percent Effect,[9],-2.03%
CN(C)CCN1CCC2(CC1)CN(c1cccnc1)C(=O)CO2,Percent Effect,[1],-2.58%
same,Percent Effect,[2],10.8%
same,Percent Effect,[3],0.668%
same,Percent Effect,[4],-8.57%
same,Percent Effect,Trypanosoma cruzi,-5.18%
same,Percent Effect,[5],2.23%
same,Percent Effect,[6],24.4%
same,Percent Effect,Homo sapiens,12.1%
same,Percent Effect,[7],4.32%
same,Percent Effect,[8],10.3%
same,Percent Effect,[9],-2.65%
O=C(c1cccc2c1OCO2)N1CCCC1c1noc(C2CC2)n1 (stereo not drawn),Percent Effect,[1],-5.41%
same,Percent Effect,[2],5.06%
same,Percent Effect,[3],-1.36%
same,Percent Effect,[4],-1.04%
same,Percent Effect,Trypanosoma cruzi,10.5%
same,Percent Effect,[5],-3.42%
same,Percent Effect,[6],-2.38%
same,Percent Effect,Homo sapiens,5%
same,Percent Effect,[7],4.43%
same,Percent Effect,[8],11.4%
same,Percent Effect,[9],-6.85%
c1ccc(-c2cnc(CNCC3CCCN3c3cccnn3)o2)cc1 (stereo not drawn),Percent Effect,[1],-1.23%
same,Percent Effect,[2],-5.2%
same,Percent Effect,[3],3.3%
same,Percent Effect,[4],-5.27%
same,Percent Effect,Trypanosoma cruzi,1.86%
same,Percent Effect,[5],3.16%
same,Percent Effect,[6],15.8%
same,Percent Effect,Homo sapiens,0.932%
same,Percent Effect,[7],16.2%
same,Percent Effect,[8],21.2%
same,Percent Effect,[9],-20.7%
CCOc1ncccc1NC(=O)N1CCCCCC1,Percent Effect,[1],-4.07%
same,Percent Effect,[2],5.41%
same,Percent Effect,[3],0.669%
same,Percent Effect,[4],8.62%
same,Percent Effect,Trypanosoma cruzi,-0.836%
same,Percent Effect,[5],-1.29%
same,Percent Effect,[6],0.179%
same,Percent Effect,Homo sapiens,13.2%
same,Percent Effect,[7],2.97%
same,Percent Effect,[8],6.1%
same,Percent Effect,[9],1.09%
COc1cccc2ccn(CCC(=O)N3CCCC(C(=O)O)C3)c12 (stereo not drawn),Percent Effect,[1],-7.04%
same,Percent Effect,[2],21.1%
same,Percent Effect,[3],5.95%
same,Percent Effect,[4],-0.508%
same,Percent Effect,Trypanosoma cruzi,3.8%
same,Percent Effect,[5],-1.18%
same,Percent Effect,[6],14.1%
same,Percent Effect,Homo sapiens,6.03%
same,Percent Effect,[7],2.13%
same,Percent Effect,[8],10.4%
same,Percent Effect,[9],-7.67%
